This is an account of results in ChEMBL document CHEMBL3988442, “University of Dundee, Small-Polar-MMV Screening Library” (2021).

The target of the first test is T1, Proteasome subunit beta (Trypanosoma cruzi) (UniProt O96673).
T1 sequence (whole entry): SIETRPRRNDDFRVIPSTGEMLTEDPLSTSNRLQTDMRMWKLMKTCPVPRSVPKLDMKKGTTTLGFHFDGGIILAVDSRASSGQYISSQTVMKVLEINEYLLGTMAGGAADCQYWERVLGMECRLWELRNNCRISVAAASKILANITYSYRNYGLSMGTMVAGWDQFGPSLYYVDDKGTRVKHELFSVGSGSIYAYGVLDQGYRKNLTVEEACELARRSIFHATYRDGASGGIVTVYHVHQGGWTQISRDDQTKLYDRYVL
The test is described as follows: Trypanosoma cruzi proteasome chymotrypsin-like activity (TcProtChymo) assay. Format: functional. On the set-up: scale not given: in the data most compounds retested in dose-response had high values. The conditions noted are these: 9.37 µM.
In the case of `Cc1cnc(N2CCCC3(CCN(Cc4csc(C)n4)C3=O)C2)nc1` (centres undefined), the Percent Effect was 5.64%. Regarding `CCS(=O)(=O)N(C)c1ccc(C(=O)N2CCCC(C)C2)cc1` (centres undefined), the Percent Effect stood at 0.351%.

`CC(=O)Nc1nc(C(=O)N2CCCC2c2noc(C)n2)cs1` (centres undefined): the Percent Effect is -2.2%. Take `Cc1cccc(NC(=O)N2CCCn3cnc(CN4CCCC4)c3C2)c1`: the Percent Effect was 12.4%. The same measure, in the same setting: the value for `Cc1cc(C(F)(F)F)nn1CC(C)C(=O)Nc1ccncc1` (centres undefined) was 10.9%; that for `CNC(=O)c1ccc(OC2CCN(S(C)(=O)=O)CC2)c(Cl)c1` was 14.7%; that for `Cc1nnc(N2C[C@H](C(=O)NCC3CC3)[C@@H]3CCO[C@@H]3C2)s1` was 0.696%. On to `CCOc1nnc(CNC2CCCN(c3ccc(C)nn3)C2)s1` (centres undefined), for which the Percent Effect amounted to 15.1%. As to `CC(C)NC(=O)N1CCN(S(=O)(=O)C2CC2)CC2(CC(=O)N(C)C2)C1` (centres undefined), the Percent Effect is -2.79%. For the compound `Cc1noc(CN2CCN(CC(C)O)CC2)n1` (centres undefined), the Percent Effect amounted to 9.21%.

The species entered for the next test is Homo sapiens. As to the kind of experiment: To identify inhibition of the IFN signalling (Jak-Stat) pathway via expression of an eGFP reporter gene under the control of an IFN-stimulated response element (ISRE) containing MxA promoter. On the set-up: scale not given: direction of the effect not stated beside the values. Format: functional. The conditions noted are these: 30 µM.
For the compound `N#Cc1ccc(N2CCCN(C(=O)CC3CCCO3)CC2)cc1` (centres undefined), the Percent Effect is 10.8%. Still for that read-out and setting: the value for `O=c1ccc(-c2cccs2)nn1CN1CCN(Cc2ccccc2)CC1` was 20.2%. On the same count and under the same terms, the value for `Cc1ccc(C(=O)NS(=O)(=O)c2cc(Cl)ccc2Cl)c(=O)[nH]1` was 32%. The same measure, in the same setting: the value for `Cc1nccn1C1CCCN(C(=O)c2cc(O)nc3ccccc23)C1` (centres undefined) was -4.23%; that for `CCCc1n[nH]c(C2CN(C(=O)c3cc(F)ccc3OC)CCO2)n1` (centres undefined) was -17.2%. For `Cc1cnn(CC2CCCN2CCCc2nc3ccccc3o2)c1` (centres undefined), the Percent Effect was 4.32%. `CC(=O)N1CC(Cc2nccc3ccn(C)c23)C1`: the Percent Effect was determined as 1.82%. Still for that read-out and setting: the value for `CC(c1ccc(Cl)cc1)N1CCN(CCNS(C)(=O)=O)CC1` (centres undefined) was 4.77%; that for `CCn1ccnc1-c1nc2cc(S(=O)(=O)N3CCCC3)ccc2n1C` was 2.47%; that for `Cc1ccc(CNCc2ccc(-n3nc(C)cc3C)nc2)cc1` was 6.18%.

Turning to `CC(C)Oc1cccc(C(=O)C2CCCN(C(=O)c3ccccn3)C2)c1` (centres undefined), the Percent Effect is 5%. For `CCCS(=O)(=O)N1CCOCC2(CCN(c3ccccn3)C2)C1` (centres undefined), the Percent Effect is 3.94%.

For `CC(C)Oc1cccc(CNC(=O)NC(C)(C(=O)O)c2ccco2)c1` (centres undefined), the Percent Effect is -7.9%. Take `O=C(Nc1cccc(CN2CCOC2=O)c1)N1CCSCC1`: the Percent Effect is -2.05%.

Consider `Cc1cc(C)cc(NC(=O)CN2CCCC(n3cncn3)C2)c1` (centres undefined), for which the Percent Effect amounted to 3.59%. For `Cc1ncsc1CN1CC[C@H]2C(=O)N(c3ccccc3)CCO[C@H]2C1`, the Percent Effect stood at 14.6%. For the compound `CCc1nccn1C1CCCN(C(=O)c2ccc3c(c2)OCO3)C1` (centres undefined), the Percent Effect turned out to be 25.9%.

On to `CCN(CC)CC(=O)NCCc1csc(N2CCCC2)n1`, for which the Percent Effect is 5.85%. Regarding `COc1cc(NC(=O)c2cc(C)sc2C)c(C(=O)N(C)C)cc1OC`, the Percent Effect is -8.35%.

Turning to `O=C(Cn1ccc2sccc2c1=O)NCc1ccc2c(c1)OCO2`, the Percent Effect is 1.29%. On the same count and under the same terms, the value for `Cc1nc(CN2C(=O)COC3(CCN(Cc4ccco4)CC3)C2C)cs1` (centres undefined) was 2.79%; that for `COc1cccc(S(=O)(=O)CCN2CCC3(CC2)OCCO3)c1` was 6.75%; that for `CNC(=O)NC(=O)CN1CCC(c2cccc(F)c2)C1` (centres undefined) was 11.3%. In the case of `N#Cc1ccc(CNCC(C(=O)N2CCOCC2)c2ccccc2)cc1` (centres undefined), the Percent Effect is -2.22%. Turning to `Cc1ccccc1CNc1nc(O)cc(C2CC(=O)N(C)C2)n1` (centres undefined), the Percent Effect came out at 8.17%.

In the case of `COc1cccn(CC(=O)N(C)Cc2ccoc2)c1=O`, the Percent Effect was -11%.

As to `CC(NCc1ccc(F)cc1)c1ccc(OCC(=O)NC2CC2)cc1` (centres undefined), the Percent Effect worked out at 17%. As to `COc1c(C)cnc(CN2CCCCC2Cn2nc(C)nc2C)c1C` (centres undefined), the Percent Effect amounted to 4.74%. For `O=C1NCCN1C1CCN(Cc2nc(-c3ccoc3)no2)CC1`, the Percent Effect was -2.53%.

Turning to `Cc1cnc(N2CCCC3(CCN(Cc4csc(C)n4)C3=O)C2)nc1` (centres undefined), the Percent Effect is -4.88%. Consider `CCS(=O)(=O)N(C)c1ccc(C(=O)N2CCCC(C)C2)cc1` (centres undefined), for which the Percent Effect amounted to 4.06%. As to `CC(=O)Nc1nc(C(=O)N2CCCC2c2noc(C)n2)cs1` (centres undefined), the Percent Effect is 22.6%. Still for that read-out and setting: the value for `Cc1cccc(NC(=O)N2CCCn3cnc(CN4CCCC4)c3C2)c1` was -6.55%; that for `Cc1cc(C(F)(F)F)nn1CC(C)C(=O)Nc1ccncc1` (centres undefined) was 19.9%; that for `CNC(=O)c1ccc(OC2CCN(S(C)(=O)=O)CC2)c(Cl)c1` was 24.7%. Same read-out and setting: the value for `Cc1nnc(N2C[C@H](C(=O)NCC3CC3)[C@@H]3CCO[C@@H]3C2)s1` was 7.74%. On to `CCOc1nnc(CNC2CCCN(c3ccc(C)nn3)C2)s1` (centres undefined), for which the Percent Effect amounted to 18.7%. The same measure, in the same setting: the value for `CC(C)NC(=O)N1CCN(S(=O)(=O)C2CC2)CC2(CC(=O)N(C)C2)C1` (centres undefined) was 12.6%. The same measure, in the same setting: the value for `Cc1noc(CN2CCN(CC(C)O)CC2)n1` (centres undefined) was -0.0675%.
